What all share (assay): DAPPL (digital affinity profiling via proximity ligation, sequencing); 10 mM Tris-HCl pH 7.5, 50 mM NaCl, 1 mM DTT, 4% glycerol, room temperature, 30 min; GST-TFs on glutathione beads, 16-mer random dsDNA library, 0.1% formaldehyde crosslink after washing; high values mean tight binding
Conditions in all cases: protein: recombinant; tags: N-terminal GST; dsDNA, one strand shown

Assay [1] has as its target T1, FLI1 (Homo sapiens, UniProt Q01543 1-452).
T1 sequence: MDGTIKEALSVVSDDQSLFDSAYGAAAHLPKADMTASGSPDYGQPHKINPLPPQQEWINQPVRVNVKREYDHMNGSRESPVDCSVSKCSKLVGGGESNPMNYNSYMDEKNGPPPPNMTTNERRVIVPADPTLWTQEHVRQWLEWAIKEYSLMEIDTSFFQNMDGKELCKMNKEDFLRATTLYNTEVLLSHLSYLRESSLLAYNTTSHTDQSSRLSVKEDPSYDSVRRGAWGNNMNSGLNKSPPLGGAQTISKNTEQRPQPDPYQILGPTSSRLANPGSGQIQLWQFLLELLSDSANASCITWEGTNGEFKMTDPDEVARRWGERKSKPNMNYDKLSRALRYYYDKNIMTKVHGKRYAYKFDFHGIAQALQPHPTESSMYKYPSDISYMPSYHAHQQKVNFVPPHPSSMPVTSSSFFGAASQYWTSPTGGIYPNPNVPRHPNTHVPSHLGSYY
In outline: (§1)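 Binding signal is each hexamer's read frequency for a factor divided by its frequency in the tag-only sample. The factors were GST-fused human transcription factors from yeast, captured on glutathione beads, DNA-barcoded and pooled with that sample. Pools were incubated with 200 nmole of a random double-stranded 16-mer DNA library in Tris/NaCl/DTT/glycerol buffer at room temperature for 30 min, then washed, crosslinked with 0.1% formaldehyde, proximity-ligated with BsaI/T4 ligase (1 h, 37 °C), PCR-amplified and sequenced on an Illumina NextSeq500.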

The target in assay [2] is T2, ELK1 (Homo sapiens, UniProt P19419 1-428).
T2 sequence: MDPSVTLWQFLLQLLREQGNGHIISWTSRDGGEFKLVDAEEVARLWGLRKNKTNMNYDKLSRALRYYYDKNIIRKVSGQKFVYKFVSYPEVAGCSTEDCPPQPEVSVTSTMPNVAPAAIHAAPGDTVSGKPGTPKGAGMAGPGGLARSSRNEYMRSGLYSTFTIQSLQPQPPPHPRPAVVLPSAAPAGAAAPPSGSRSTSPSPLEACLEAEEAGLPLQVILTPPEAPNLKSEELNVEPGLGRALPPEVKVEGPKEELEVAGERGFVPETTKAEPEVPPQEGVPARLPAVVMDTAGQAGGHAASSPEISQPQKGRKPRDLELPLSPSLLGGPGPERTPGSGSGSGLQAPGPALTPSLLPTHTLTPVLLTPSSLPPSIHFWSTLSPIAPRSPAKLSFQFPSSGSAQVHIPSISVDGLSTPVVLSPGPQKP
An outline of the steps: as §1

The target in assay [3] is T3, GABPA (Homo sapiens, UniProt Q06546 1-454).
T3 sequence: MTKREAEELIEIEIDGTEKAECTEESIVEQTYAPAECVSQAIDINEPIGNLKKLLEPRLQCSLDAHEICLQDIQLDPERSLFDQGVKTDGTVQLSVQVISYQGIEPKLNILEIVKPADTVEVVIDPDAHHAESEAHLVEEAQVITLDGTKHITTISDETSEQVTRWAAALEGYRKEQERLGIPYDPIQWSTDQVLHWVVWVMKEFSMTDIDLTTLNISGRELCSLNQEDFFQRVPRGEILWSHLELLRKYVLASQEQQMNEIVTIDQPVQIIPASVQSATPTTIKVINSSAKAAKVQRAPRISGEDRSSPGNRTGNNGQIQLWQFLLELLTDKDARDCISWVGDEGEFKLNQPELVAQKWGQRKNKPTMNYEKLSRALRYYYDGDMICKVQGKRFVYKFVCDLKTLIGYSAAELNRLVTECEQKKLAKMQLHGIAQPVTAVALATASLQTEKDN
An outline of the steps:
as §1

Assay [4] addresses T4, ERG (Homo sapiens, UniProt P11308 1-479).
T4 sequence: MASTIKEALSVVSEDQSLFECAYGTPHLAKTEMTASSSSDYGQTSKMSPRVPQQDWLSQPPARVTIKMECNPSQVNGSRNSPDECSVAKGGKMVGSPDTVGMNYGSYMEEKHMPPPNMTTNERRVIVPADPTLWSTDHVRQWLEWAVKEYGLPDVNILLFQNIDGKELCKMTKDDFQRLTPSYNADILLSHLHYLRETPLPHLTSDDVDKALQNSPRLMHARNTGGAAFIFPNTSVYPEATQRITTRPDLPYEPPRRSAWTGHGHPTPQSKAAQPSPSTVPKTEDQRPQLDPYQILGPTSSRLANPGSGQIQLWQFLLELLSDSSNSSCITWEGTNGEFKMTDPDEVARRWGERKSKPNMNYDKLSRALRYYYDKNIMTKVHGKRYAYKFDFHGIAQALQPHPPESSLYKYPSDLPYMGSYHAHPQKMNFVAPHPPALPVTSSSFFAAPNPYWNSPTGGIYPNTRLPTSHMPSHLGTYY
An outline of the steps: as §1

Assay [5] concerns the target ELF1 (Homo sapiens, UniProt P32519 1-619). An outline of the steps: as §1
Assay [6] has as its target T5, EHF (Homo sapiens, UniProt Q9NZC4 1-300).
T5 sequence: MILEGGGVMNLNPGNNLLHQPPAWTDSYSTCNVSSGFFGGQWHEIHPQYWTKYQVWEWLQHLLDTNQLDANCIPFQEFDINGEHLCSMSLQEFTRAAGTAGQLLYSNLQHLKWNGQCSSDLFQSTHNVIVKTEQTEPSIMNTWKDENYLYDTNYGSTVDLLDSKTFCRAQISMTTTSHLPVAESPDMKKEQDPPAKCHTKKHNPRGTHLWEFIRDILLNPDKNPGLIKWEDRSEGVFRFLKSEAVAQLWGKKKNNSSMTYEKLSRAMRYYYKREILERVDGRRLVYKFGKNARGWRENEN
An outline of the steps: as §1

Assay [7] has as its target SPI1 (Homo sapiens, UniProt P17947 1-270). An outline of the steps: as §1
Assay [8] has as its target SPIB (Homo sapiens, UniProt Q01892 1-262). In outline: as §1
Assay [9] has as its target T6, ELK3 (Homo sapiens, UniProt P41970 1-407).
T6 sequence: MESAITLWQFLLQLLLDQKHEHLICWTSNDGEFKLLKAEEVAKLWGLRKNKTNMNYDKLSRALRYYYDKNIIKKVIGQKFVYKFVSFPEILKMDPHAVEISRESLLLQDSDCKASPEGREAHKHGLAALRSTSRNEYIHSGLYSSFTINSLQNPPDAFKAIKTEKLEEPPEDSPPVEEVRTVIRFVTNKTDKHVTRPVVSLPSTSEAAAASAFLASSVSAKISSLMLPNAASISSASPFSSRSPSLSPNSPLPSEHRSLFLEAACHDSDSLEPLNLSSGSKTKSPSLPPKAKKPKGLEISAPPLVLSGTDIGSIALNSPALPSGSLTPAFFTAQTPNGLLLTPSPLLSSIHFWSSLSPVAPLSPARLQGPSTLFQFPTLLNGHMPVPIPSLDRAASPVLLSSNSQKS
In outline: as §1

The record followed here is PMC7862700, “An all-to-all approach to the identification of sequence-specific readers for epigenetic DNA modifications on cytosine”.

Sequence of ELF1 (P32519 whole entry): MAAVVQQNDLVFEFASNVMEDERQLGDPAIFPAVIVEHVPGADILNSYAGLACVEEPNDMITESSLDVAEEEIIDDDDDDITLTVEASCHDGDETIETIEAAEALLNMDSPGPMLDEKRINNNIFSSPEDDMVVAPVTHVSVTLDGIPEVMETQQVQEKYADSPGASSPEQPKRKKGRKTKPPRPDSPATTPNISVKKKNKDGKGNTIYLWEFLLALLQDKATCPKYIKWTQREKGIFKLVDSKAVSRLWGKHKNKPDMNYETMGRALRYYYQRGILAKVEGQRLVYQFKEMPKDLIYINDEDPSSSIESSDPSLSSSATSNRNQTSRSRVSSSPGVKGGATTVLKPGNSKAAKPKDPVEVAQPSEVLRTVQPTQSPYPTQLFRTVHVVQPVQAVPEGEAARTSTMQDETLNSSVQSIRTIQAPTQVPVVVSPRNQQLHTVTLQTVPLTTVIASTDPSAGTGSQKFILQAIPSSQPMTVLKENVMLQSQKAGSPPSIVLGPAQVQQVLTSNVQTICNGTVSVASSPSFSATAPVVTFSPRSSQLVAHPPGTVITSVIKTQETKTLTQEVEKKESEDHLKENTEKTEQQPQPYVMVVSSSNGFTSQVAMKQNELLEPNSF
Sequence of SPIB (Q01892 whole entry): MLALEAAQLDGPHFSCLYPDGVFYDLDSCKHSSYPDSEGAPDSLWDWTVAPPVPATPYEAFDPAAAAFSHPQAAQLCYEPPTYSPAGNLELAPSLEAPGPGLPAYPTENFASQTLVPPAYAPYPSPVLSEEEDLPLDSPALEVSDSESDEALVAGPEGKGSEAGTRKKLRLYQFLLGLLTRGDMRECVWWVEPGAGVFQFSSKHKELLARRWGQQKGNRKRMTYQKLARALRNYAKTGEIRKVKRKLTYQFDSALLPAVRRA

Turning to TATTAT, the binding signal was 1.3 fold enrichment (6-mer frequency, TF over GST control) in assay [1]; 1.27 fold enrichment (6-mer frequency, TF over GST control) in assay [2]; 1.21 fold enrichment (6-mer frequency, TF over GST control) in [3]; 1.25 fold enrichment (6-mer frequency, TF over GST control) in assay [4]; 1.25 fold enrichment (6-mer frequency, TF over GST control) in assay [5]; 1.25 fold enrichment (6-mer frequency, TF over GST control) in assay [6]. Moreover, the binding signal is 1.2 fold enrichment (6-mer frequency, TF over GST control) in assay [7]; 1.24 fold enrichment (6-mer frequency, TF over GST control) in assay [8]; 1.12 fold enrichment (6-mer frequency, TF over GST control) in assay [9].
For TCCATT, the binding signal in [1] was 1.34 fold enrichment (6-mer frequency, TF over GST control); in assay [2] it was 1.16 fold enrichment (6-mer frequency, TF over GST control); in assay [3] it was 1.3 fold enrichment (6-mer frequency, TF over GST control); in assay [4], 1.31 fold enrichment (6-mer frequency, TF over GST control); in assay [5], 1.26 fold enrichment (6-mer frequency, TF over GST control); in assay [6] it was 1.27 fold enrichment (6-mer frequency, TF over GST control). Moreover, the binding signal was 1.33 fold enrichment (6-mer frequency, TF over GST control) in [7]; 1.39 fold enrichment (6-mer frequency, TF over GST control) in assay [8]; 1.26 fold enrichment (6-mer frequency, TF over GST control) in assay [9].
Take CTCTCG: the binding signal is 1.42 fold enrichment (6-mer frequency, TF over GST control) in assay [1]; 1.34 fold enrichment (6-mer frequency, TF over GST control) in [2]; 1.37 fold enrichment (6-mer frequency, TF over GST control) in [3]; 1.44 fold enrichment (6-mer frequency, TF over GST control) in assay [4]; 1.49 fold enrichment (6-mer frequency, TF over GST control) in assay [5]; 1.31 fold enrichment (6-mer frequency, TF over GST control) in [6]. The binding signal was 1.45 fold enrichment (6-mer frequency, TF over GST control) in assay [7]; 1.37 fold enrichment (6-mer frequency, TF over GST control) in assay [8]; 1.47 fold enrichment (6-mer frequency, TF over GST control) in assay [9].
In the case of CCCCAA, the binding signal in [1] was 1.1 fold enrichment (6-mer frequency, TF over GST control); in [2], 1.16 fold enrichment (6-mer frequency, TF over GST control); in assay [3] it was 1.16 fold enrichment (6-mer frequency, TF over GST control); in assay [4], 1.18 fold enrichment (6-mer frequency, TF over GST control); in [5], 1.19 fold enrichment (6-mer frequency, TF over GST control); in assay [6] it was 1.23 fold enrichment (6-mer frequency, TF over GST control). The binding signal in [7] is 1.2 fold enrichment (6-mer frequency, TF over GST control); in assay [8], 1.07 fold enrichment (6-mer frequency, TF over GST control); in assay [9] it was 1.09 fold enrichment (6-mer frequency, TF over GST control).
In the case of ATACAA, the binding signal is 1.19 fold enrichment (6-mer frequency, TF over GST control) in [1]; 1.15 fold enrichment (6-mer frequency, TF over GST control) in assay [2]; 1.14 fold enrichment (6-mer frequency, TF over GST control) in [3]; 1.1 fold enrichment (6-mer frequency, TF over GST control) in assay [4]; 1.21 fold enrichment (6-mer frequency, TF over GST control) in assay [5]; 1.15 fold enrichment (6-mer frequency, TF over GST control) in assay [6]. Also, the binding signal in assay [7] was 1.07 fold enrichment (6-mer frequency, TF over GST control); in assay [8], 1.09 fold enrichment (6-mer frequency, TF over GST control); in assay [9], 1.31 fold enrichment (6-mer frequency, TF over GST control).
For AACCTA, the binding signal is 1.03 fold enrichment (6-mer frequency, TF over GST control) in assay [1]; 1.08 fold enrichment (6-mer frequency, TF over GST control) in assay [2]; 1.1 fold enrichment (6-mer frequency, TF over GST control) in [3]; 1.01 fold enrichment (6-mer frequency, TF over GST control) in [4]; 1.1 fold enrichment (6-mer frequency, TF over GST control) in [5]; 1.11 fold enrichment (6-mer frequency, TF over GST control) in assay [6]. Moreover, the binding signal in assay [7] was 1.08 fold enrichment (6-mer frequency, TF over GST control); in [8], 1.1 fold enrichment (6-mer frequency, TF over GST control); in assay [9], 1.1 fold enrichment (6-mer frequency, TF over GST control).
In the case of TCCCAC, the binding signal in assay [1] is 1.31 fold enrichment (6-mer frequency, TF over GST control); in assay [2], 1.42 fold enrichment (6-mer frequency, TF over GST control); in assay [3], 1.36 fold enrichment (6-mer frequency, TF over GST control); in assay [4] it was 1.37 fold enrichment (6-mer frequency, TF over GST control); in assay [5], 1.47 fold enrichment (6-mer frequency, TF over GST control); in assay [6] it was 1.38 fold enrichment (6-mer frequency, TF over GST control). Besides, the binding signal was 1.34 fold enrichment (6-mer frequency, TF over GST control) in [7]; 1.26 fold enrichment (6-mer frequency, TF over GST control) in assay [8]; 1.27 fold enrichment (6-mer frequency, TF over GST control) in assay [9].
Regarding TATACA, the binding signal in assay [1] is 1.32 fold enrichment (6-mer frequency, TF over GST control); in assay [2] it was 1.29 fold enrichment (6-mer frequency, TF over GST control); in [3], 1.42 fold enrichment (6-mer frequency, TF over GST control); in assay [4] it was 1.39 fold enrichment (6-mer frequency, TF over GST control); in assay [5], 1.27 fold enrichment (6-mer frequency, TF over GST control); in assay [6], 1.35 fold enrichment (6-mer frequency, TF over GST control). Besides, the binding signal is 1.32 fold enrichment (6-mer frequency, TF over GST control) in assay [7]; 1.22 fold enrichment (6-mer frequency, TF over GST control) in assay [8]; 1.47 fold enrichment (6-mer frequency, TF over GST control) in [9].
